42 sequences from publication PMC7819943, “Rice protein-binding microarrays: a tool to detect cis-acting elements near promoter regions in rice” can be followed below.

The full ranking holds about 68,000 sequences; the median of “fluorescence intensity (a.u.)” is about 9,100, and the highest 2% start at about 16,000. The list comes from a sample in which the highest values are over-represented; it also holds similar and randomly drawn sequences.

OsWRKY34, sequence (Q0JBA9 entry or part of it): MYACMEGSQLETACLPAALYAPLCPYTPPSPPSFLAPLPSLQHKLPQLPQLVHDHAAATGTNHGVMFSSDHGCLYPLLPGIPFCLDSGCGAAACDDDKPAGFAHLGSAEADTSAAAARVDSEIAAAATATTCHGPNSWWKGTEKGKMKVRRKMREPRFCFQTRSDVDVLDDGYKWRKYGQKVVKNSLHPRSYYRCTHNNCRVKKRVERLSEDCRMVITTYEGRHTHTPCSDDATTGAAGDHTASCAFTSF

This assay concerns the target OsWRKY34 (Oryza sativa, UniProt Q0JBA9 1-250). Briefly: protein-binding microarray (RPBM); PBS, 2% BSA, 51.3 ng/ul salmon testes DNA, 50 uM zinc acetate, 200 nM TF, 25 C, 1 h; high values mean tight binding. The note with it: protein: recombinant; tags: N-terminal polyhistidine and DsRed monomer fusion (pET32a); label: CyDye5-dUTP incorporated in the synthesized complementary strand; 3' TTTTT single-stranded linker to array surface; dsDNA, one strand shown. Put shortly:
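Transcription factors, each fused N-terminally to a polyhistidine tag and DsRed, were expressed in E. coli BL21-CodonPlus and purified on Ni–NTA. A custom Agilent array was made double-stranded by primer extension with Cy5-dUTP and blocked with 2% BSA. It was incubated with 200 nM protein in PBS, 2% BSA, salmon testes DNA and 50 µM zinc acetate at 25 °C for 1 h, then washed. The binding signal is per-feature fluorescence intensity (arbitrary units) read on an Axon 4000B scanner.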
In the case of “GAGGACTGGGCGAAGGGGTGGAAGAAAATGTGGTTGTCGACGGAGTCACCTAGTGCAG”, the binding signal was 8580 fluorescence intensity (a.u.).
As for “TTATATGATGTTGTTGACTTTTTGACAAATGTTTAATCATCGGAGTCACCTAGTGCAG”, the binding signal was 8810 fluorescence intensity (a.u.).
With “ATACTCCCTTCGTTTCGAAATGTTTGACGCCGTTGACTTTCGGAGTCACCTAGTGCAG” the figure was 14300 fluorescence intensity (a.u.); with “TCGCGTCGCGTTTCGACCTCGCGCTCTGGGTCTGGGTGTCCGGAGTCACCTAGTGCAG”, 8330 fluorescence intensity (a.u.).
With “CCATCGGTACCATCTGTTTCGTCTACTTCCTTTGTAATCTCGGAGTCACCTAGTGCAG” the figure was 9150 fluorescence intensity (a.u.); with “CACCTGACCCATTCTTGCTTACCTTATATTTAGCATACTCCGGAGTCACCTAGTGCAG”, 8160 fluorescence intensity (a.u.); with “AACGGTACCATCACCATCATTTATCATGGGCACAACTTGCCGGAGTCACCTAGTGCAG”, 8810 fluorescence intensity (a.u.).
With “AGGGAGGCGTAGGTTGTGGTCGTTGTTGCGGTTTGGAGTTCGGAGTCACCTAGTGCAG” the figure was 8250 fluorescence intensity (a.u.); with “CAGAGTGCAAGCCAATCATCGCCACCACGCTACGCTACACCGGAGTCACCTAGTGCAG”, 8130 fluorescence intensity (a.u.).
In the case of “TTTCATTTCACTCGCTGGCATTTCATCTCCTTGACCTATCCGGAGTCACCTAGTGCAG”, the binding signal is 9400 fluorescence intensity (a.u.).
With “TCAATTATTCAGGGTTTCTTCTGGTTCTTGTCTCGCCATGCGGAGTCACCTAGTGCAG” the figure was 8630 fluorescence intensity (a.u.); with “CTCCTCGCCTTCTTCTCCATCTCCATCTCGCATCTTCTCTCGGAGTCACCTAGTGCAG”, 11400 fluorescence intensity (a.u.); with “AATCTGTTTTTTGCTTTTTTGCCCTTTTCACGGTTTTTCCCGGAGTCACCTAGTGCAG”, 10800 fluorescence intensity (a.u.).
With “ATTTCTAGTCATGCCCGATAACCACTCCGGCACGACCACGCGGAGTCACCTAGTGCAG” the figure was 8150 fluorescence intensity (a.u.).
With “GTCATCCTCTCCATCCCCTCGTCGTCGTCCGCTCGCCTCTCGGAGTCACCTAGTGCAG” the figure was 8250 fluorescence intensity (a.u.); with “CGTGGGGTTTTCTTGTTTCGGAGGTAGGGAGAGGTTTCGTCGGAGTCACCTAGTGCAG”, 11900 fluorescence intensity (a.u.).
Turning to “TTAATGTATGACGCCGTTGACTTTTTAATAAACGTTTGACCGGAGTCACCTAGTGCAG”, the binding signal was 40900 fluorescence intensity (a.u.).
With “GATCACATGGGCCACACTTTTTTTTAATTATTTTTTGTGTCGGAGTCACCTAGTGCAG” the figure was 8040 fluorescence intensity (a.u.); with “TTTTTTCTTTTTTTTTTTGTTTTTTCTCGCCTTTTTTTCCCGGAGTCACCTAGTGCAG”, 11900 fluorescence intensity (a.u.).
With “ACCATCTTATTTAACGTAAAATATTTAATTTTCATTTTTACGGAGTCACCTAGTGCAG” the figure was 8480 fluorescence intensity (a.u.); with “GGAGTGTTTCTGTTGTTGCATGTGATGAGTGCATTATCATCGGAGTCACCTAGTGCAG”, 11000 fluorescence intensity (a.u.); with “AATTAGTTCCTGGACTTTGTGTATTACTAGTACTACTCCACGGAGTCACCTAGTGCAG”, 8570 fluorescence intensity (a.u.).
With “AAGACGAACGGTCAAATATGTGCTAAAAAGTCAACGGTGTCGGAGTCACCTAGTGCAG” the figure was 9990 fluorescence intensity (a.u.); with “CGTTGACTTTTTCTCACATGTTTGACCATTCGTCTTATTCCGGAGTCACCTAGTGCAG”, 31500 fluorescence intensity (a.u.); with “TAATGTCCCTATTTTGTTATAGTGTTCCTCCAATAATCTGCGGAGTCACCTAGTGCAG”, 8290 fluorescence intensity (a.u.).
For the sequence “GGTTCGTTCGTTCCTCCCGCGGCGACGGGGTGGGGCACACCGGAGTCACCTAGTGCAG”, the binding signal is 8930 fluorescence intensity (a.u.).
With “GGTGGTGGTGGTGGTGGATCGGGTGGCTTTGGCTGAGATGCGGAGTCACCTAGTGCAG” the figure was 18100 fluorescence intensity (a.u.); with “GCGCTACGGACGGAAGAGACGGAGTGGCACGGAATAAAGACGGAGTCACCTAGTGCAG”, 61600 fluorescence intensity (a.u.); with “CTTTGCATCTCTTCTTTTCTTTCTTTTTTTTTTCTTTTCTCGGAGTCACCTAGTGCAG”, 12100 fluorescence intensity (a.u.).
With “TTATGCCAGCCATTTCACTTTTTCCCACGTTTTGTCATTTCGGAGTCACCTAGTGCAG” the figure was 18900 fluorescence intensity (a.u.); with “TCTTTTTTCCATCCATCTTTTTTTCGCCGTTCTTTCCGGTCGGAGTCACCTAGTGCAG”, 8220 fluorescence intensity (a.u.).
With “AAGCGCCTGGTAGCGGAGAGTGGGAAAGAGCTGGCTGGCGCGGAGTCACCTAGTGCAG” the figure was 60400 fluorescence intensity (a.u.); with “AGAGCTTAATTTGGTATGTGTGTGTATATATATATATATACGGAGTCACCTAGTGCAG”, 8150 fluorescence intensity (a.u.); with “AATACTCCTCTACTCATATTAGTACAATATCACAAACTTACGGAGTCACCTAGTGCAG”, 8250 fluorescence intensity (a.u.).
As for “AACTTGGTGGGTTTGGTTTTGCTCTTTCTGTTGACCAAGCCGGAGTCACCTAGTGCAG”, the binding signal is 12000 fluorescence intensity (a.u.).
With “CCCCTCGAGTCTGATCCTCCCACTACCAACGTCCACCGGCCGGAGTCACCTAGTGCAG” the figure was 9210 fluorescence intensity (a.u.); with “CTAATACGTGGGTCTCACTATTGTCTTCTTGTTTGACTGACGGAGTCACCTAGTGCAG”, 10700 fluorescence intensity (a.u.); with “GAATTATTAGGGAGAAAGGAGTTGCAGGGTGGGGATTGTTCGGAGTCACCTAGTGCAG”, 8330 fluorescence intensity (a.u.).
With “TGGGGTTTTCAGCTTGCCAATGCTGCATTATCTTCTTTTTCGGAGTCACCTAGTGCAG” the figure was 17200 fluorescence intensity (a.u.); with “ACAGCTTAAAATTTCCTCCTCCGCCCAAAAACCCTCTCGACGGAGTCACCTAGTGCAG”, 24300 fluorescence intensity (a.u.); with “TTTATTTTTTTTGTTACTTTTGGGATAAATTTACAATTACCGGAGTCACCTAGTGCAG”, 9060 fluorescence intensity (a.u.).
Regarding “ACTCCCTCCATTTTTTTAATTGACGACGCCATTGACTTTTCGGAGTCACCTAGTGCAG”, the binding signal is 9350 fluorescence intensity (a.u.).
